# Screens: PubChem BioAssay, several laboratories
# A selection: hits, their analogues and other compounds. The true share with any hit is near 1.5%.
# SARS 3CLpro inh-1 = SARS-CoV 3CLpro protease inhibitors, primary screen, biochemical, quenched FRET; Replicase polyprotein 1ab (Severe acute respiratory syndrome coronavirus), P0C6X7; recombinant SARS-CoV 3CLpro, quenched FRET peptide cleavage; inhibition, % at 6 µM; 0.14% of 290,000 active; in the data active = inhibition above about 12%
# RecA intein inh = Mtb RecA intein splicing inhibitors, primary screen, biochemical, fluorescence, HTS. Protein RecA (Mycobacterium tuberculosis (strain ATCC 25618 / H37Rv)), P9WHJ3. cell-free RecA intein splicing. inhibition, % (no concentration beside the values). 0.75% of 290,000 active; in the data active = inhibition above about 30%;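 note: 0% = vehicle wells and 100% = reference inhibitor control wells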
# Target sequence (P9WHJ3 whole entry, looked up): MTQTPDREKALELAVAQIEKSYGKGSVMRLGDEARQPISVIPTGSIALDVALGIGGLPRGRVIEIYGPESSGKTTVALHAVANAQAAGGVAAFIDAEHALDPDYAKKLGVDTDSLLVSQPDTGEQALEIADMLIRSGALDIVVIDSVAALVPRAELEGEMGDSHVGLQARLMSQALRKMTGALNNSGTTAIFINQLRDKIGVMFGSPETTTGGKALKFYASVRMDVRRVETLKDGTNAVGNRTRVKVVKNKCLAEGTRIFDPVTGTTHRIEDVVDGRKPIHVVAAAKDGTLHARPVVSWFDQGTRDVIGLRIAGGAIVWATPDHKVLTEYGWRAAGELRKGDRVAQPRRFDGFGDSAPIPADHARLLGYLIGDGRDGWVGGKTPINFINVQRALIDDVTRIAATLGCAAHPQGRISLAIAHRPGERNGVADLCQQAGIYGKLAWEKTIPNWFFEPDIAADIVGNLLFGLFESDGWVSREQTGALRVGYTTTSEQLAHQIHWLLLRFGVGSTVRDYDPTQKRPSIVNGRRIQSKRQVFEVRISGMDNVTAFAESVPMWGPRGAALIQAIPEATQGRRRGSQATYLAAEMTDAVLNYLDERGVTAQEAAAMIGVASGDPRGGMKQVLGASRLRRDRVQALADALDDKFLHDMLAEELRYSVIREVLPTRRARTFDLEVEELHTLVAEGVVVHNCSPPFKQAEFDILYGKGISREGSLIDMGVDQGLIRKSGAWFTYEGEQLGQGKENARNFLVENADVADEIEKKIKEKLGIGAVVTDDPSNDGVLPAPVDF
# DUSP3 inh = VHR1 phosphatase inhibitors, primary screen, biochemical, absorbance, uHTS | AID 1654, 2009 | 0.52% of 290,000 active | Dual specificity protein phosphatase 3 (Homo sapiens), P51452 | recombinant VHR phosphatase, pNPP absorbance | inhibition, % at 13.3 µM; in the data active = inhibition above about 50%
# CCHF vOTU inh = CCHFV vOTU protease inhibitors, primary screen, biochemical, Pep-AMC substrate, fluorescence. Crimean-Congo hemorrhagic fever virus L polyprotein viral ovarian tumor (vOTU) protease …. inhibition, % at 11.5 µM. 0.55% of 370,000 active. AID 651958, 2012; in the data active = inhibition above about 30%; note: 0% = vehicle wells with enzyme and 100% = no enzyme wells
# SARS 3CLpro inh-2 = confirmation of SARS coronavirus 3C-like protease inhibitors, retest, confirmation, biochemical; shares compounds with SARS 3CLpro inh-1; QFRET protease activity assay, 3CLpro; inhibition, % at 6 µM; 36% of 380 active; AID 1879, 2009; in the data active = inhibition above about 13%
# * marks the source's active call; other numbers are inactive results; . = not tested or not shown.
SMILES,SARS 3CLpro inh-1,RecA intein inh,DUSP3 inh,CCHF vOTU inh,SARS 3CLpro inh-2
Cc1ccc(NC(=O)c2cc(S(=O)(=O)N3CCOCC3)cn2C)cc1Cl,5,0,13,1,.
COc1cc(/C=C2\C(=O)ON=C2c2ccc(Cl)cc2)ccc1O,.,25,.,-1,.
O=C(c1cc(=O)[nH]c2ccccc12)N1CCN(c2cccc(C(F)(F)F)c2)CC1,46*,3,5,-3,44*
COc1cc(/C=N/NC(=O)/C(=C\c2ccc3c(c2)OCO3)NC(=O)c2ccccc2)ccc1O,13*,-1,13,11,2
COc1cccc(/C=N/NC(=O)c2nnn(-c3nonc3N)c2CN(C)c2ccccc2)c1,12*,3,2,18,0
CC(=O)N1CCC2(CC1)C(C#N)=C(N)Oc1n[nH]c(C(F)(F)F)c12,2,-10,18,2,.
Cc1ccc(-c2nn(-c3ccccc3)cc2NC(=O)CCl)cc1,14*,29,4,9,13*
C/C(=N\N=C(/N)SC1CC(=O)N(c2ccc(Cl)cc2)C1=O)c1cccs1 (stereo not given),13*,6,6,13,9
NNC(=O)CN1C(c2ccccc2)=Nc2ccc(Br)cc2C1c1ccccc1 (stereo not given),13*,0,24,3,-3
COc1ccc(C(C(=O)NC2CCCC2)n2c(CSCCOc3ccccc3)nc3ccccc32)cc1 (stereo not given),.,.,.,10,.
CC1=NOC(=O)/C1=C/c1ccc(N(C)C)cc1,-4,0,22,3,.
CCOc1cccc(/C(O)=C2/C(=O)C(=O)N(CCN3CCOCC3)C2c2ccncc2)c1 (stereo not given),5,-1,9,.,.
O=C(Nn1cnc2ccccc2c1=O)c1ccc(Br)cc1,14*,0,2,-14,8
CC(C)(C)OC(=O)NCc1ccc(CNC(=O)c2[nH]cnc2C(=O)N[C@@H](Cc2ccccc2)C(=O)OC(C)(C)C)cc1,15*,0,13,25,12
CC1=Nc2ccc(Br)cc2C(c2ccccc2)N1CC(=O)NN (stereo not given),13*,5,30,-6,2
COc1ccccc1C(=O)NC1CC(C)(C)NC(C)(C)C1,0,-3,31,-11,.
Cc1ccc(-c2cc(C(=O)NN=Cc3cccc(OCc4ccccc4)c3)[nH]n2)cc1C,.,.,.,7,.
COc1ccc(CC(=O)NC(C)c2nnc(SCCOc3ccc(OC)cc3)n2C)cc1 (stereo not given),18*,.,-14,-7,-4
CC(C)(C)OC(=O)NCc1ccc(CNC(=O)c2[nH]cnc2C(=O)N[C@@H](Cc2ccccc2)C(=O)OCc2ccccc2)cc1,14*,3,24,23,8
O=C(CCNC(=O)Cn1cnc2ccccc2c1=O)NCC1CCCO1 (stereo not given),17*,-1,-2,-11,-3
O=C(Nc1ccc(OCC(F)(F)C(F)F)c(C(F)(F)F)c1)c1ccccc1O,13*,6,6,19,15*
CC(C)(C)OC(=O)CNC(=O)c1[nH]cnc1C(=O)NC(c1ccccc1)c1ccccc1,13*,9,20,12,4
Cc1ccc(-n2c(SCC(=O)NC3CCS(=O)(=O)C3)nc3ccccc3c2=O)cc1C (stereo not given),.,-5,.,-8,.
N/C(=N/OC(=O)c1cccc([N+](=O)[O-])c1)c1cccc([N+](=O)[O-])c1,-1,-7,27,11,.
CCOc1ccc2c(c1)C(=O)C(=O)N2CC1COc2ccccc2O1 (stereo not given),58*,4,-16,-22,60*
SMILES,SARS 3CLpro inh-1,RecA intein inh,DUSP3 inh,CCHF vOTU inh,SARS 3CLpro inh-2
Nc1[nH]c(C(=O)c2ccccc2)c(-c2ccccc2C(F)(F)F)c1C(=O)c1c[nH]c2ccccc12,.,.,.,11,.
O=C(Nc1ccccc1N1CCN(C(=O)c2ccc(Cl)cc2)CC1)c1cccc([N+](=O)[O-])c1,14*,6,-3,-7,-1
Cc1cc2c(c(=O)n1C1CC1)C(c1cccc(Cl)c1)C(C#N)=C(N)O2 (stereo not given),-5,1,36,3,.
CNc1nc(-c2ccccn2)nnc1-c1ccccc1,4,3,33,5,.
O=c1[nH]c(C2CCN(S(=O)(=O)c3ccccc3F)CC2)nc2c1nnn2Cc1ccc(OC(F)(F)F)cc1,13*,2,-3,15,7
CCOC(=O)c1cc(-c2ccccc2)sc1N,59*,1,18,9,33*
COCCNC(=O)C[C@H]1C[C@H]2c3cc(NS(=O)(=O)c4ccc(F)cc4)ccc3O[C@H]2[C@H](CO)O1,.,.,.,-2,.
CCCCNS(=O)(=O)c1ccc2nc(SCC(=O)Nc3ccccc3)[nH]c2c1,1,5,-4,3,.
CSc1ccccc1NC(=S)NCc1ccc(Cl)cc1,-2,4,23,7,.
O=S(=O)(/N=C(/Nc1cccc2ccccc12)c1ccccc1)c1ccc(F)cc1,2,3,-14,13,.
Cc1ccc2c(c1)C(CS(=O)(=O)NCc1ccccc1)NC2 (stereo not given),.,.,.,4,.
NNC(=O)CN1C(CN2CCOCC2)=Nc2ccc(Br)cc2C1c1ccccc1 (stereo not given),21*,2,12,-5,-1
COc1cc(OC)c(C2=Nc3ccc(Br)cc3C(c3ccccc3)N2CC(=O)NN)cc1OC (stereo not given),12*,.,27,10,0
O=C1NC(=O)N(c2ccccc2F)C(=O)/C1=C/c1cn(CC(=O)N2CCOCC2)c2ccccc12,18*,1,8,14,18*
Cc1ccc(C2=NOC(C)(c3nnc(-c4ccc(Cl)cc4)o3)C2)cc1 (stereo not given),.,6,-9,-1,.
Cc1cc(/C=N/NC(=O)C(=O)NCc2ccccn2)c(C)n1-c1ccccc1,1,-3,0,6,.
N#Cc1ccc(CSc2nnc(NC(=O)c3ccc4ncsc4c3)s2)cc1,13*,23,4,4,43*
O=C(Cc1ccc(Cl)c(Cl)c1)Nc1cccnc1,23*,-2,2,-13,21*
O=C1C(=O)N(C/C=C/c2ccccc2)c2ccccc21,34*,0,2,-2,36*
COc1cc(CNCCc2c[nH]c3ccccc23)cc(OC)c1,71*,-4,16,-7,-5
CNCCc1ccc(OC)c(OC)c1,.,-2,14,7,.
Cc1ccc2[nH]c(=O)c(CN(CCc3ccccc3)Cc3nnnn3CC3CCCO3)cc2c1 (stereo not given),57*,4,-4,15,4
COc1ccc(N(C(C)C(=O)N/N=C/c2ccc(OC)c(OC)c2)S(C)(=O)=O)cc1 (stereo not given),3,0,-13,9,.
CCCc1c(C(=O)N/N=C/c2c(OC)ccc3ccccc23)nnn1-c1nonc1N,14*,-7,1,-2,0
CC1CC(C)CN(S(=O)(=O)N2CCCC(C(=O)NCCCN3CCCCC3C)C2)C1 (stereo not given),-5,-1,2,10,.
O=C1/C(=C/c2ccc(Br)cc2)Oc2cc(O)ccc21,0,-13,20,-7,.
